The results in this text go back to PubChem BioAssay (NCI).

Molecules are shown by their SMILES. The panel holds about 83,000 compounds, 20% with a hit somewhere; the sample as a whole holds those more often.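 Method: cells in 96-well plates; compound added at one concentration; 48 h incubation; percent growth measured; values under 10 scored active.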 A number with no mark means an inactive call. The source made the active and inactive calls.

The experiment concerns IGROV1 ovarian. Nature of the experiment: NCI-60 one-dose screen, 48 h (100 = growth as untreated, 0 = no growth, -100 = all killed). The note with it: 10 µM unless noted. Here is the method:
Growth inhibition of the IGROV1 human tumor cell line is measured as a screen for anti-cancer activity. Cells are grown in 96 well plates and exposed to the test compound for 48 hours. Compounds are tested at a single concentration, which is 10^-5 M for most compounds. The reported endpoint is percent growth (GI% or GIPRCNT), where numbers from 0 - 100% represent growth inhibition, and numbers from -100% - 0 represent cell death. For example, a value of 40 represents 60% growth inhibition. A value of 0 means no net growth occurred over the course of the experiment. A value of -40 indicates 40% of cells at the beginning of the experiment died by the end of the experiment. A value of -100 means all cells are dead at the end of the experiment.
NCI-60 Human Tumor Cell Lines Screen was performed using the standard one-dose NCI protocol, which is described in more detail at https://dtp.cancer.gov/discovery_development/nci-60/default.htm.
Compounds with GIPRCNT values below 10 were considered active. Activity score was based on GIPRCNT using the following formula: […]
Score is 0 for GIPRCNT values of 100 or above, 50 for GIPRCNT values of 0, and 100 for GIPRCNT values of -100.
As to `COc1cc2ncnc(Nc3ccc(OCc4cccc(F)c4)c(Cl)c3)c2cc1NC(=O)C1CCCC1`, the growth was 52.2%.
For the molecule `CC(C)(C)c1ccc(OCCCCCCCN2CCNCC2)cc1`, the growth is 52%.
On to `COc1ccc(C2c3ccccc3NC(=O)N2C2CCN(C)CC2)c(OC)c1` (stereo not given), for which the growth is 94.3%.
With `COc1ccc2c(c1)c(-c1nc(-c3c[nH]c4ncccc34)cs1)cn2CCNC(=O)OC(C)(C)C` the figure was 61.1%; with `O=C(O)c1cccc2c1Cc1cc([N+](=O)[O-])ccc1-2`, 92.3%.
With `COC(=O)CCCCCn1c2ccccc2c2c3c(c4c5ccccc5[nH]c4c21)C(=O)N(O)C3=O` the figure was 19.5%.
With `CC1(C)NC2=C(C(Nc3cccnc3)N1)C(c1ccc([N+](=O)[O-])cc1)C(C(=O)c1ccc(N=[N+]=[N-])cc1)O2` (stereo not given) the figure was 104%; with `N#C/C(=C\c1ccc(-c2cccc(C(F)(F)F)c2)o1)c1nc(-c2ccco2)cs1`, 57.5%; with `CCN1CCN(C(=O)[C@@]2(C)CC[C@]3(C)CC[C@]4(C)C(=CC(=O)[C@@H]5[C@@]6(C)CC[C@H](OC7C[C@@H](O)[C@@H](O)C(C)O7)C(C)(C)[C@@H]6CC[C@]54C)[C@@H]3C2)CC1` (stereo not given in full), 26.5%.
As for `Cc1cc(N2CCCC2)nc(N(CCNc2ccnc3cc(Cl)ccc23)Cc2ccco2)n1`, the growth is 4.93% (active).
Regarding `Cc1cc2nc3c4cc(N)ccc4n(CCN(C)C)c3nc2cc1C`, the growth is 3.64% (active).
With `Clc1cc(Cl)cc(Nc2ccc3c(OCCCN4CCOCC4)cccc3n2)c1` the figure was 72.9%; with `CCCCC[C@H]1C/C=C2/C(=O)C=C[C@@H]2C/C=C\CCCC(=O)O[C@@H](CCCCC)C/C=C2/C(=O)C=C[C@@H]2C/C=C\CCCC(=O)O1`, -68.3% (active); with `C[C@@H](C(=O)O)c1ccc2c3cc(Cl)ccc3n(Cc3cc(=O)oc4ccc(Cl)cc34)c2c1`, 74.2%.
Take `CCCCN1CCCCn2c1nc1c2c(=O)n(C)c(=O)n1C`: the growth is 106%.
Consider `C=C(C)[C@@H]1CC[C@]2(CN)CC[C@]3(C)[C@H](CC[C@@H]4[C@@]5(C)CCC(=O)NC(C)(C)[C@@H]5CC[C@]43C)[C@@H]12`, for which the growth was 70.3%.
Take `OCCNc1nc(Nc2ccc(Cl)c(Cl)c2)nc2ccccc12`: the growth is 39.1%.
Regarding `CC/C=C\C[C@H]1CC=C2C(=O)C=C[C@@H]2CC=CCCCC(=O)O[C@@H](CCCCC)CC=C2C(=O)C=C[C@@H]2CC=CCCCC(=O)O[C@@H](CCCCC)CC=C2C(=O)C=C[C@@H]2CC=CCCCC(=O)O[C@@H](CCCCC)CC=C2C(=O)C=C[C@@H]2CC=CCCCC(=O)O1`, the growth was 8.16% [7.9 µM] (active).
With `CCc1nnc(NC(=O)c2ccoc2COc2ccccc2)s1` the figure was 53.4%.
With `NCCn1cc(-c2nc(-c3c[nH]c4ncccc34)cs2)c2cc(F)ccc21` the figure was 47.1%.
For `COC(=O)[C@]12CC[C@@H](C)[C@H](C)[C@@H]1C1=CC[C@@H]3[C@@](C)(CC#N)C4=C(C[C@@]3(C)[C@]1(C)CC2)OC[C@]4(C)C=O`, the growth is 22.9%.
With `O=C(/C=C/c1ccc2ccccc2c1)Nc1ncc(Cc2ccccc2)s1` the figure was 55.6%.
For `CC(=O)Nc1cc(F)cc(C(F)(F)F)c1Cl`, the growth was 100%.
With `COc1c(N)c2c(c([N+](=O)[O-])c1OC)C(=O)OC2` the figure was 105%; with `Oc1ccccc1/C=N\NC(=S)Nc1ccc(F)cc1`, 20%; with `C/C(=N\Nc1ccc2ccccc2n1)c1ccccn1`, -2.71% (active).
`S=c1[nH]nc2ccccn12`: the growth was 115%.
In the case of `COc1ccc2c(c1)c(-c1nc(-c3cn(C)c4ncccc34)cs1)cn2CCCN1CCCCC1`, the growth is 66.1%.
Turning to `NC(Cc1ccc(O)cc1)C(=O)N/N=C/c1ccccc1O` (stereo not given), the growth was 92.8%.
With `C(=C\c1c[nH]c2ccccc12)/c1ccc2ccccc2n1` the figure was 47.8%; with `CC(=O)OC[C@]12CC[C@@H](/C(C)=N/O)[C@@H]1[C@H]1CC[C@@H]3[C@@]4(C)CCCNC(C)(C)[C@@H]4CC[C@@]3(C)[C@]1(C)CC2`, 88.9%; with `CN(C)c1ccc(-c2ccc(-c3ccc(C(=N)N)c(F)c3)s2)cc1`, -84% (active).
For `Fc1ccc2nc(-c3cc(-c4ccc5c(c4)OCO5)n[nH]3)[nH]c2c1`, the growth is 62.3%.
With `COc1ccc(-c2cc(-c3cccs3)n(N=O)c(=O)c2C#N)cc1` the figure was 100%; with `COc1cc(-c2cc(-c3nc4ccccc4[nH]3)[nH]n2)cc(OC)c1OC`, 47.4%.
With `COc1cc(-c2nc(-c3ccccc3)c(-c3ccccc3)[nH]2)cc(OC)c1O` the figure was 22.3%; with `C=C(C)[C@@H]1CC[C@]2(C)CC[C@]3(C)[C@H](CC[C@@H]4[C@@]5(C)CCCNC(C)(C)[C@@H]5CC[C@]43C)[C@@H]12`, 94%; with `CN(C)CCCC1(c2ccc(F)cc2)OCc2cc(-c3ccc(C(F)(F)F)nc3)ccc21` (stereo not given), 66.5%.
For the molecule `O=C1/C(=C\c2ccco2)SC(=S)N1CCc1ccc(O)cc1`, the growth was 94.6%.
Take `CCCCCCCC(=O)SCC/C=C/[C@@H]1CC(=O)NCc2cccc(n2)CN(Cc2ccc(Cl)cc2)CC(=O)N[C@@H](C(C)C)C(=O)O1`: the growth was 10.9%.
